In PubChem BioAssay (NCATS) one finds Potency data, which are given here for 20 compounds.

Molecules are shown by their SMILES. Inconclusive results are not listed. A call without a number means that no potency is given here. The source made the active and inactive calls. The call rests on the fitted dose curve; in most records, active means well fitted inhibition curve with a large enough effect; inconclusive means small, poorly fitted or top-dose-only effect; inactive means no such curve, though single readings can be large or run the other way.
Potency means the concentration at half of the fitted maximal effect.

The nature of the assay: qHTS for Inhibitors of ATXN expression: Validation (AID 588378). Further: nearly all actives have a fitted effect of over 75% in size. Conditions: cell-based ATXN2 expression reporter assay, luminescence; series mostly up to 57.1 µM. In short, it runs like this: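 Validation of ATXN2 expression inhibitors uses a cell-based luciferase fusion reporter in HEK293 cells, with 24 h compound exposure and paired viability (fluorescence) and reporter (luminescence) end-point reads.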
For `O=c1[nH]c2cc(Cl)c(Cl)cc2[nH]c1=O`, the Potency result was “inactive”.
The value for `CNC(=O)[C@H]1O[C@@H](n2cnc3c(NCc4cccc(I)c4)ncnc32)[C@H](O)[C@@H]1O` was “inactive”.
Turning to `Cc1ccccc1CNc1ncnc2c1ncn2C1OC(CO)C(O)C1O` (stereo not given), the Potency result was “inactive”.
As to `O=C(O)CC1CC(c2ccccc2)=NO1` (stereo not given), the Potency result was “inactive”.
The entry for `CCCn1c(=O)c2[nH]c(-c3ccc(OCC(=O)NCCN)cc3)nc2n(CCC)c1=O` is “inactive”; for `O=[N+]([O-])c1ccc2c(c1)S(=O)(=O)C=C2` it is 6.31 µM (active); for `NC(=O)C(=O)O` it is “inactive”.
The value for `CN1CCc2cc(NC(=O)Nc3cccnc3)ccc21` was “inactive”.
In the case of `NC(CCCP(=O)(O)O)C(=O)O` (stereo not given), the Potency result was “inactive”.
The entry for `NCCCS(=O)(=O)O` is “inactive”; for `NCCNC(=O)c1ncsc1-c1cccc(F)c1` it is “inactive”; for `O=C(c1ccc(OCCCc2cnc[nH]2)cc1)C1CC1` it is “inactive”.
For the compound `COc1ccc(NC(=O)/C=C/c2ccc(Cl)cc2)cc1`, the Potency entry is “inactive”.
Regarding `Oc1cc(O)cc(/C=C/c2ccc(O)c(O)c2)c1`, the Potency entry is “inactive”.
The value for `O=c1[nH]c2cc(C(F)(F)F)ccc2n1-c1cc(C(F)(F)F)ccc1O` was “inactive”; that for `COc1cc2nc(N3CCN(C(=O)OCc4ccccc4)C(C(=O)NC(C)(C)C)C3)nc(N)c2cc1OC` (stereo not given) was “inactive”.
Consider `OC[C@H]1O[C@@H](n2cnc3c(NC4CCCCC4)ncnc32)[C@H](O)[C@@H]1O`, for which the Potency entry is “inactive”.
As to `Cc1cc2c(cc1Cl)N(C(=O)Nc1ccc(Oc3cccnc3C)nc1)CC2`, the Potency was 17.8 µM (active).
The value for `CN(C)c1nc2c(Br)c(Br)c(Br)c(Br)c2[nH]1` was “inactive”.
`CCCCCCCCCCCCCCCCCC(=O)OC(CC(=O)O)C[N+](C)(C)C` (stereo not given): the Potency entry is “inactive”.
